High-throughput results from PubChem BioAssay.
Rango-impB inh = Rango-importin beta binding inhibition; Rango CFP/YFP FRET sensor + importin beta, 45 min; Potency, µM (titrated, usually from 92.2 µM); 340,000 compounds, 0.031% hits; AID 540263; calls by dose curve; note: nearly all actives have a fitted effect of over 15% in size
Target sequence (Q14974 whole entry, looked up): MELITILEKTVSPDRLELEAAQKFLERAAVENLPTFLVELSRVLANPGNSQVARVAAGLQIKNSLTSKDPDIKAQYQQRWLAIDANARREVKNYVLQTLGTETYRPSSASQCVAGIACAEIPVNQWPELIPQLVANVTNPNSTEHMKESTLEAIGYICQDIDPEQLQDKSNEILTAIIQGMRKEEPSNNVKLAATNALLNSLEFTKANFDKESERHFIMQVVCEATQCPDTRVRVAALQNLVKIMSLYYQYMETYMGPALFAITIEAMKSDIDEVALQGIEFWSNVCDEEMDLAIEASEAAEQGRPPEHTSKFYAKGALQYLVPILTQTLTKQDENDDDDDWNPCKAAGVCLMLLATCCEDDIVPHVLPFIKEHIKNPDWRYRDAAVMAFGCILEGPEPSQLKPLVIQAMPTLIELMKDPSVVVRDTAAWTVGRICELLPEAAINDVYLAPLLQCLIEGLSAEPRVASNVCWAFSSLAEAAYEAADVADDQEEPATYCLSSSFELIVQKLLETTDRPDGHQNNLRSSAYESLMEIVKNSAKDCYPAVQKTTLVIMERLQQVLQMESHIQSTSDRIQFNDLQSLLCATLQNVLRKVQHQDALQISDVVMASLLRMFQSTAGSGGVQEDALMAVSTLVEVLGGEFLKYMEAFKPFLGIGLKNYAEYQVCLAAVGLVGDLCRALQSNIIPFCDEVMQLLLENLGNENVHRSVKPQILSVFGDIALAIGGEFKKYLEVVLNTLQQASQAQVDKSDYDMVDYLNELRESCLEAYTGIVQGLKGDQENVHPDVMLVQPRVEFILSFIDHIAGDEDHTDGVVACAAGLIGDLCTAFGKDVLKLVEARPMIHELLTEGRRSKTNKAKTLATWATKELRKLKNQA
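FRET biosensor (snurportin 1 IBB flanked by EYFP and cerulean), 50 nM, with compound 5 min, then 0.125 microM importin beta in PBS, 1 mM DTT, 0.02% Tween-20, 0.1% BSA. CFP/YFP ratio read after 45 min at room temperature; pre-read flags interference.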
KinaseGlo FLuc = Kinase-Glo luciferase inhibition (counter-screen) | Q27757 | Kinase-Glo luciferase, ATP luminescence, 8 min | Potency, µM (doses to about 38.3 µM), most hits filed as inhibitors | 200,000 compounds, 0.28% hits; note: nearly all actives have a fitted effect of over 60% in size
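Compound is pinned into ATP-containing buffer (10 uM ATP, imidazole pH 7.2, 7 mM MgCl2). Kinase-Glo luciferase reagent is then added. Light output is recorded following an 8-min room-temperature incubation.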
Chronic BCR inh = inhibitors of chronic active B-cell receptor signaling; ABC-DLBCL IkBa-CBG/CBR reporter, luminescence ratio, 4 h; Potency, µM (titrated, usually from 46.1 µM), most hits filed as inhibitors; 340,000 compounds, 0.05% hits; active = well fitted inhibition curve with a large enough effect in the signal ratio, with a control signal flat, not every such curve was filed as active; inconclusive = small, poorly fitted or top-dose-only effect, or effect the other way, or a change in a side signal; the % refers to the signal ratio
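TMD8 human ABC-DLBCL cells with doxycycline-inducible IκBα–green luciferase fusion and unfused red luciferase, in 0.5% FBS medium; compounds up to 46 uM, 4 h at 37C. Green/red luminescence ratio, filter-overlap corrected, fitted to concentration-response curves.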
Lamin A splicing = changes lamin A minigene splicing in HeLa cells. HeLa LMNA splicing GFP/RFP minigene ratio, 48 h. Potency, µM (top dose mostly 46.1 µM), actives largely listed as inhibitors. 200,000 compounds, 0.01% hits. AID 1487; active = well fitted inhibition curve with a large enough effect in the signal ratio, with a control signal flat, not every such curve was filed as active; inconclusive = small, poorly fitted or top-dose-only effect, or effect the other way, or a change in a side signal; the % refers to the signal ratio
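S3 HeLa cells stably expressing lamin A-EGFP splicing minigene plus DsRed2, 600 cells/well, 48 h compound exposure at 37C. Laser-scanning cytometry; analysed as GFP (500-530 nm)/RFP (575-640 nm) total intensity ratio; 0.5% DMSO vehicle.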
Rango release inh = inhibitors of RanGTP-induced Rango-importin beta complex dissociation; 340,000 compounds, 0.071% hits; O95149+P62826; Biochemical FRET Rango-importin beta, RanGTP-induced dissociation; Potency, µM (series often up to 46.1 µM); calls by dose curve; note: nearly all actives have a fitted effect of over 45% in size
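Quantitative HTS using a FRET biosensor: 0.1 uM Rango, 0.25 uM importin beta, 0.6 uM Ran, 2 mM GTP, 0.2 uM RCC1 final, PBS with DTT, Tween-20 and BSA. Post-read taken 45 min after Ran addition.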
Tb PFK inh-1 = inhibitors of T. brucei phosphofructokinase | 330,000 compounds, 0.17% hits | AID 485367 | T. brucei PFK, ADP-Glo luminescence | Potency, µM (doses to about 57.5 µM), usual class: inhibitors; note: nearly all actives have a fitted effect of over 60% in size
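In TEA buffer at pH 8.0 with 5 mM MgCl2, enzyme (1.25 nM) converted F6P (0.5 mM) and ATP (0.1 mM) for 45 min at room temperature. ADP product was read by luciferase luminescence.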
TbPFK ATP = inhibits T. brucei PFK measured by ATP depletion; Potency, µM (highest dose often 57.5 µM); Tb PFK enzyme, ATP depletion, Kinase-Glo Plus luminescence; 1,100 compounds, 47% hits; shares compounds with Tb PFK inh-1; calls by dose curve; note: nearly all actives have a fitted effect of over 60% in size
Tb PFK inh-2 = T. brucei PFK enzyme inhibition, hit validation | shares compounds with Tb PFK inh-1 | purified T. brucei PFK, ADP-Glo luminescence, 45 min | Potency, µM (highest dose often 57.5 µM), actives largely listed as inhibitors | 1,100 compounds, 41% hits | AID 504637; note: nearly all actives have a fitted effect of over 60% in size
Numbers stand for hits; 0 = inactive; ? = inconclusive; - = not tested or not shown; [ ] = another dose, or the depositor's remark. Most compounds without a hit are left out; they make up all but 0.44% or so of the library. Unless noted, calls come from the whole dose curve; as a rule, active = well fitted curve in the direction sought with a large enough effect; inconclusive = small, poorly fitted or top-dose-only effect, or another doubt; inactive = no such curve, though single readings can be large; an effect the other way counts as inactive or inconclusive.

SMILES	Rango-impB inh	KinaseGlo FLuc	Chronic BCR inh	Lamin A splicing	Rango release inh	Tb PFK inh-1	TbPFK ATP	Tb PFK inh-2
COc1cc(/C=C(\C#N)C(=O)NCC2CCCO2)ccc1OC(=O)c1ccco1 (centres undefined)	0	-	0	-	0	?	0	?
CCN(CC)c1ccc(NC(=O)CSc2ccsc2[N+](=O)[O-])c(C)c1	0	0	0	?	0	?	?	0
O=C(O)c1cccc2c1C(=O)c1cc(Br)ccc1S2(=O)=O	0	-	0	-	0	?	0	?
COc1cccc(C(=O)NNC(=O)Cc2ccc([N+](=O)[O-])cc2)c1	0	0	?	0	0	?	?	?
NC(N)=NS(=O)(=O)c1ccc(NC(=S)NC(=O)Cc2ccc(Cl)cc2)cc1	0	-	0	-	0	?	27µM	30µM
CCNC(=O)C1CCCc2c1[nH]c1ccc(Cl)cc21 (centres undefined)	0	0	0	-	0	?	12µM	21µM
O=c1cc(/N=C/c2coc3c(ccc4ccccc43)c2=O)[nH]c(=S)[nH]1	0	0	0	0	0	?	0	?
CC(NC(=O)c1ccco1)C(=O)N1CCN(c2cccc(C(F)(F)F)c2)CC1 (centres undefined)	0	-	0	-	0	?	0	0
OCCOc1ccccc1	0	-	0	-	0	0	-	-
Fc1ccc(NC(=S)Nc2ccccc2OC(F)F)cc1Cl	0	0	0	?	0	?	0	0
CN(C)CCc1nn[nH]n1	0	0	0	0	0	0	-	-
Cc1nc2ccc(NC3=NCCCCC3)cc2s1	0	0	0	0	0	11µM	8.5µM	6.7µM
O=C(Cn1cc(C(=O)c2ccccc2)c2ccccc21)NCc1ccco1	0	-	?	0	0	0	-	-
O=C(c1ccccc1)c1cn(CC(=O)N2CCCc3ccccc32)c2ccccc12	0	0	0	0	0	0	-	-
Cc1ccc(NC2=C(NC(=O)c3ccccc3)C(=O)c3ccccc3C2=O)cc1Cl	0	0	0	?	0	?	?	6.7µM
Cc1ccn(-c2cc(O)c(-n3ccc(C)n3)cc2O)n1	0	0	0	-	0	?	0	?
C/C=C\C=C/C(=O)Nc1cccc(C2=NOC3(C2)C[C@@H](C(N)=O)N(C(=O)/C=C/C=C\C)C3)c1 (some centres undefined)	0	-	0	-	0	5.4µM	?	?
Fc1cccc(NC(=S)Nc2ccc(Br)cc2)c1	0	0	?	0	0	0	-	-
CCOC(=O)COc1ccc2c(c1)c(C(C)=O)c(C)n2Cc1ccccc1	0	0	0	0	0	0	-	-
O=C(NN=Cc1ccc(N(CCCl)CCCl)cc1)c1cccnc1	0	-	-	-	0	-	-	-
O=C(CSc1nc2ccccc2s1)Nc1ccc(Cl)c(C(=O)O)c1	0	0	?	-	0	?	0	0
Clc1cccc2c3c([nH]c12)CCNC3	0	-	0	-	0	?	?	?
COc1ccc(NC(=O)Cc2ccc(Cl)c(Cl)c2)cn1	0	0	?	-	0	12µM	6µM	13µM
COc1ccccc1OCCNC(=O)Cc1ccc(Cl)c(Cl)c1	0	0	0	-	0	?	?	?
Fc1ccc(NC(=S)Nc2ccccc2N2CCOCC2)cc1Cl	0	0	?	0[9.22 µM]	0	?	0	0
SMILES	Rango-impB inh	KinaseGlo FLuc	Chronic BCR inh	Lamin A splicing	Rango release inh	Tb PFK inh-1	TbPFK ATP	Tb PFK inh-2
O=[N+]([O-])c1ccc(N2CCN(c3cccc(Cl)c3)CC2)cn1	0	-	?	-	0	12µM	?	5.4µM
O=C(NNC(=O)c1ccc2nonc2c1)Nc1ccc(Cl)cc1	0	-	0	-	0	15µM	?	?
COc1ccc(C(=O)CN2CCOCC2)cc1F	0	0	?	0	0	0	-	-
O=C(CN1CCCC1=O)N1CCOCC1	0	0	0	0	0	0	-	-
COc1ccc(OC)c(S(=O)(=O)N(C(C)=O)c2ccc3oc(=O)sc3c2)c1	0	0	?	-	0	?	0	?
Cn1c(N)c(C(=O)COC(=O)Cc2ccc(Cl)c(Cl)c2)c(=O)n(C)c1=O	0	-	0	-	0	9.5µM	6.7µM	12µM
CC12C=CC(=O)C=C1CCC1C2C(O)CC2(C)C1CCC2(C)O (centres undefined)	0	-	-	-	0	-	-	-
Cc1cccc([N+](=O)[O-])c1	0	-	0	-	0	0	-	-
O=C(/C=C/c1ccco1)NCc1ccco1	0	-	0	-	0	?	21µM	?
Oc1cc2c(cc1O)[C@H]1c3ccccc3CNC1CC2 (some centres undefined)	-	0	-	?	-	-	-	-
CC(=O)NS(=O)(=O)c1ccc(NC(=O)c2cccn(Cc3ccc(Cl)cc3)c2=O)cc1	-	-	-	0	-	-	-	-
CCCC(C)c1nnc(NC(=O)c2cc(C(=O)OC)cc([N+](=O)[O-])c2)s1 (centres undefined)	0	0	0	0	0	24µM	6.7µM	15µM
Cc1c(C(=O)Nc2nc(-c3ccccn3)cs2)oc2ccccc12	?	-	0	-	?	?	19µM	30µM
Clc1ccc(Cn2cc(Br)cn2)cc1Cl	0	0	0	0	0	24µM	6µM	12µM
COc1ccc(N2C(=O)NC(=O)/C(=C/c3cccc(OC(=O)c4cccs4)c3)C2=O)cc1Cl	0	0	0	?	0	0	-	-
Cc1ccc(/C=C/C2=NN(Cc3ccc(Cl)c(Cl)c3)C(=O)CC2)cc1	0	0	0	?	0	0	-	-
O=[N+]([O-])c1ccc(Cc2ccccn2)cc1	0	-	0	-	0	?	?	?
COc1ccccc1/C=C1\SC(=S)N(NS(=O)(=O)c2ccccc2)C1=O	0	-	0	-	0	?	0	?
CS(=O)(=O)N1Cc2ccccc2CC1C(=O)OCC(=O)Nc1ccc2ccccc2c1 (centres undefined)	0	0	0	0	0	?	?	0
CN1CCN(C(=S)C(=O)Nc2ccc(Br)cc2)CC1	0	0	?	?	0	12µM	7.6µM	12µM
Cc1cc(OC(=O)c2ccco2)c2c3c(c(=O)oc2c1)CCCC3	0	0	?	?	0	0	-	-
